# Measured values: paper PMC7862700, “An all-to-all approach to the identification of sequence-specific readers for epigenetic DNA modifications on cytosine”
# How the values were obtained:
# Experiment in all cases: DAPPL (digital affinity profiling via proximity ligation, sequencing); 10 mM Tris-HCl pH 7.5, 50 mM NaCl, 1 mM DTT, 4% glycerol, room temperature, 30 min; GST-TFs on glutathione beads, 16-mer random dsDNA library, 0.1% formaldehyde crosslink after washing; high values mean tight binding
# FLI1 = molecular target: T1, FLI1 (Homo sapiens, UniProt Q01543 1-452); conditions: protein: recombinant; tags: N-terminal GST; dsDNA, one strand shown
# T1 sequence: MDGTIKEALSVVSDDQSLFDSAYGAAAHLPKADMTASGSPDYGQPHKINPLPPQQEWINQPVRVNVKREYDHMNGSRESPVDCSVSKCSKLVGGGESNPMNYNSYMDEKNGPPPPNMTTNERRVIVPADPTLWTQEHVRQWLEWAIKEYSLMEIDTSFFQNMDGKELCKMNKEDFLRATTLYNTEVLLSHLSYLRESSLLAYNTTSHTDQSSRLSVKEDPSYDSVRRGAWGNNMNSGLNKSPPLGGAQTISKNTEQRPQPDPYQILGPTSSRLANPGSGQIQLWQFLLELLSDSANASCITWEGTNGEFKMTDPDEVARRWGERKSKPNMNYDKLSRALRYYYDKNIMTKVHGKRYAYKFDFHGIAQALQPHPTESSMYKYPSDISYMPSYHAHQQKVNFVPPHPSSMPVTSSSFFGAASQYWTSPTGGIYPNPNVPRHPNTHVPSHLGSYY
# In short: (§1)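 Pools of DNA-barcoded human transcription factors, expressed in yeast as GST fusions on glutathione beads and combined with a tag-only sample, were incubated with 200 nmole of a 16-mer random double-stranded DNA library. Incubation took 30 min at room temperature in Tris/NaCl/DTT/glycerol buffer and was followed by washing, 0.1% formaldehyde crosslinking, proximity ligation (BsaI/T4 ligase, 1 h, 37 °C), PCR amplification and sequencing on an Illumina NextSeq500. Binding signal is the ratio of a hexamer's read frequency for a factor to its frequency for the tag-only sample.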
# ELK1 = molecular target: T2, ELK1 (Homo sapiens, UniProt P19419 1-428); conditions: protein: recombinant; tags: N-terminal GST; dsDNA, one strand shown
# T2 sequence: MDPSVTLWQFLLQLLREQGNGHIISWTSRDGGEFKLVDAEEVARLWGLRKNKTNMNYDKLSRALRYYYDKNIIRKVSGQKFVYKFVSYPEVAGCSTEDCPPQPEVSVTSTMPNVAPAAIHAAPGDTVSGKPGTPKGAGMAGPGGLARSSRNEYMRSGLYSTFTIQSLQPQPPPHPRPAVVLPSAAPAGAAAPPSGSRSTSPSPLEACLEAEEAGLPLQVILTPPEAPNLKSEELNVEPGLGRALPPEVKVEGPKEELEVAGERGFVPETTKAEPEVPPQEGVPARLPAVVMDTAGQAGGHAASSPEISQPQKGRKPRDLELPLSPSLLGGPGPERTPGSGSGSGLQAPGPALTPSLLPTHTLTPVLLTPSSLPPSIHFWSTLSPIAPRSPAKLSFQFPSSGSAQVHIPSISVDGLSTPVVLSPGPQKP
# In short: as §1
# GABPA = molecular target: T3, GABPA (Homo sapiens, UniProt Q06546 1-454); conditions: protein: recombinant; tags: N-terminal GST; dsDNA, one strand shown
# T3 sequence: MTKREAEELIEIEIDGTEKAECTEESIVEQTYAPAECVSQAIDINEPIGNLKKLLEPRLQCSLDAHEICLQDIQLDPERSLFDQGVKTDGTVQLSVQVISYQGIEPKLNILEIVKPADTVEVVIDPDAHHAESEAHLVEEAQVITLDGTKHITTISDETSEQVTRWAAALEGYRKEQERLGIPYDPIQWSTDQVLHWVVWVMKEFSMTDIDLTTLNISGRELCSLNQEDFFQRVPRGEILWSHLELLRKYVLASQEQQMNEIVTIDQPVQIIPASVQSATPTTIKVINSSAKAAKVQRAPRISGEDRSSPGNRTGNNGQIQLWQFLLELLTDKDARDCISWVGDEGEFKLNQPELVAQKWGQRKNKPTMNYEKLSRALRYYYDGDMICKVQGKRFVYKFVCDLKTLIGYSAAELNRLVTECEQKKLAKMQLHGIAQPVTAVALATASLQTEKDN
# In short: as §1
# ERG = molecular target: T4, ERG (Homo sapiens, UniProt P11308 1-479); conditions: protein: recombinant; tags: N-terminal GST; dsDNA, one strand shown
# T4 sequence: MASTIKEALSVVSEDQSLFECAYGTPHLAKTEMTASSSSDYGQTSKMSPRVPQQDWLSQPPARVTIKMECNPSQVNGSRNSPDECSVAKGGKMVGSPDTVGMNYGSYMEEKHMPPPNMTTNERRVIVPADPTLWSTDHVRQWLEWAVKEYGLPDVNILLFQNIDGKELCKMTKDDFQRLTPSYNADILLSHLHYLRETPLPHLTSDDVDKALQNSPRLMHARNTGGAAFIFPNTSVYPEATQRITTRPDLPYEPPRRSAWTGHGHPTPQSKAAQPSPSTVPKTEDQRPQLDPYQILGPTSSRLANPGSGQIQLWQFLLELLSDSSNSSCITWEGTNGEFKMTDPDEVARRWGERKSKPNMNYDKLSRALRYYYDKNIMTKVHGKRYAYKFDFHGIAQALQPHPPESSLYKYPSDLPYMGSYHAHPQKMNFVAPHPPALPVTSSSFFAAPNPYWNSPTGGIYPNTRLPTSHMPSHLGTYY
# In short: as §1
# ELF1 = ELF1 (Homo sapiens, UniProt P32519 1-619); conditions: protein: recombinant; tags: N-terminal GST; dsDNA, one strand shown
# Sequence of ELF1 (P32519 whole entry): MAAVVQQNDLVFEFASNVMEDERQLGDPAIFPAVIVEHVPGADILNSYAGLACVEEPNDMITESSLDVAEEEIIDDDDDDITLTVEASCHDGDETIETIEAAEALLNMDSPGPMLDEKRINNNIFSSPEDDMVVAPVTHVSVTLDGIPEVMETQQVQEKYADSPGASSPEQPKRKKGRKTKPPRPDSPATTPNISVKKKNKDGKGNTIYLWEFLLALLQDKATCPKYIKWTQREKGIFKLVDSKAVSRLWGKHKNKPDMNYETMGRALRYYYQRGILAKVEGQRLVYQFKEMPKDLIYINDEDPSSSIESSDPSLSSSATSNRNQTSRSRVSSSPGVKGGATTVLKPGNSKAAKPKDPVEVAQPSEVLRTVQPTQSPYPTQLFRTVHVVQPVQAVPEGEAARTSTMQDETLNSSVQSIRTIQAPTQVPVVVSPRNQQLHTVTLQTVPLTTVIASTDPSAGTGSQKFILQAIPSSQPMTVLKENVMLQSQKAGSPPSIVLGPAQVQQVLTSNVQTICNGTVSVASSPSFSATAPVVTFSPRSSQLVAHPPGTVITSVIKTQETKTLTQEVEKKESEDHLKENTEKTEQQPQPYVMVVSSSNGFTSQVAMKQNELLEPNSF
# In short: as §1
# EHF = molecular target: T5, EHF (Homo sapiens, UniProt Q9NZC4 1-300); conditions: protein: recombinant; tags: N-terminal GST; dsDNA, one strand shown
# T5 sequence: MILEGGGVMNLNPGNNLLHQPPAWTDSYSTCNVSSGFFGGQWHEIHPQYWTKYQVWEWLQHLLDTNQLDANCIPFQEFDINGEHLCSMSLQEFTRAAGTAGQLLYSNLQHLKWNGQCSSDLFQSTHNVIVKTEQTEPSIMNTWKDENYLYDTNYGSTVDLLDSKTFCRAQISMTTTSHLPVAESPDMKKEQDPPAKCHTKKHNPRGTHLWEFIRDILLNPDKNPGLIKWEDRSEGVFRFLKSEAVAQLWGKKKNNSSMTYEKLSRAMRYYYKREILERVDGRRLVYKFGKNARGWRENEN
# In short: as §1
# SPI1 = SPI1 (Homo sapiens, UniProt P17947 1-270); conditions: protein: recombinant; tags: N-terminal GST; dsDNA, one strand shown
# In short: as §1
# SPIB = SPIB (Homo sapiens, UniProt Q01892 1-262); conditions: protein: recombinant; tags: N-terminal GST; dsDNA, one strand shown
# Sequence of SPIB (Q01892 whole entry): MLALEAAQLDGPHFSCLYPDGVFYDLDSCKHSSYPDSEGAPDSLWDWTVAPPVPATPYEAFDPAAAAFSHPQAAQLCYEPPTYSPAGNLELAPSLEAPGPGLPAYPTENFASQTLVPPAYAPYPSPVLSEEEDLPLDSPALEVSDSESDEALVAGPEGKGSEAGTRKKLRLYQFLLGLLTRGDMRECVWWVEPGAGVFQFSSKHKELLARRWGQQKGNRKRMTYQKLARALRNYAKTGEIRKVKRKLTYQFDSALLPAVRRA
# In short: as §1
# ELK3 = molecular target: T6, ELK3 (Homo sapiens, UniProt P41970 1-407); conditions: protein: recombinant; tags: N-terminal GST; dsDNA, one strand shown
# T6 sequence: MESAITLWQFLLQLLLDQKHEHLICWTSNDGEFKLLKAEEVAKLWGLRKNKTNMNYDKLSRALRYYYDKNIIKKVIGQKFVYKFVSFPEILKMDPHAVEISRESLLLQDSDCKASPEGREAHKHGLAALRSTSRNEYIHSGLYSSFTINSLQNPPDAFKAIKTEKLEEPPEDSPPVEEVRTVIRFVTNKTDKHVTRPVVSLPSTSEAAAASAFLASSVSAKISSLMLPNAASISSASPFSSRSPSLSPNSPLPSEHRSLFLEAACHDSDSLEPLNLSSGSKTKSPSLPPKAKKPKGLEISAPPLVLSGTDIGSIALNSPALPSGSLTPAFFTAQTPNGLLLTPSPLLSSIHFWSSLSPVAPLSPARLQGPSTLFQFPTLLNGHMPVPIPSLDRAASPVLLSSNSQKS
# In short: as §1
# FEV = molecular target: T7, FEV (Homo sapiens, UniProt Q99581 1-238); conditions: protein: recombinant; tags: N-terminal GST; dsDNA, one strand shown
# T7 sequence: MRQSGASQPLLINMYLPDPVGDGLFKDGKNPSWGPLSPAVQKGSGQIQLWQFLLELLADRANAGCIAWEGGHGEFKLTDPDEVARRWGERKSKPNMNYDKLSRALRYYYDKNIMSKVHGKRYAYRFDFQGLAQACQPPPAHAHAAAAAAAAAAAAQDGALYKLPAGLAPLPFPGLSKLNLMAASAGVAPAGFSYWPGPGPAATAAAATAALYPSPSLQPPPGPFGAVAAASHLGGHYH
# In short: as §1
# ETV5 = ETV5 (Homo sapiens, UniProt P41161 1-510); conditions: protein: recombinant; tags: N-terminal GST; dsDNA, one strand shown
# Sequence of ETV5 (P41161 whole entry): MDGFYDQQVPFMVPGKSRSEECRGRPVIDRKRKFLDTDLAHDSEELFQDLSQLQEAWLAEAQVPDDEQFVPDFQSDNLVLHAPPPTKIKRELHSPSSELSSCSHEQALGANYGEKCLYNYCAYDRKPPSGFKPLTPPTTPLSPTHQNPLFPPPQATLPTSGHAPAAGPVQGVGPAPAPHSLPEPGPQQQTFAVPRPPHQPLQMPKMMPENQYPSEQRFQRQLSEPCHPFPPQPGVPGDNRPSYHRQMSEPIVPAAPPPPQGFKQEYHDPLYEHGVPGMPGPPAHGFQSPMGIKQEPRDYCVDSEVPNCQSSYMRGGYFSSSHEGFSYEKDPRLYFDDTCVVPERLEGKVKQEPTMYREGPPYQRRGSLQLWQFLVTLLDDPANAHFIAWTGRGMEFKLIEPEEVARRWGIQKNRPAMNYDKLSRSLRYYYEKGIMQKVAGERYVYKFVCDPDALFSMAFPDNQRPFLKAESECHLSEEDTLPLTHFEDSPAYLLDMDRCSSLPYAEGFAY
# In short: as §1
# HSF1 = HSF1 (Homo sapiens, UniProt Q00613 1-529); conditions: protein: recombinant; tags: N-terminal GST; chain copies: 3; dsDNA, one strand shown
# Sequence of HSF1 (Q00613 whole entry): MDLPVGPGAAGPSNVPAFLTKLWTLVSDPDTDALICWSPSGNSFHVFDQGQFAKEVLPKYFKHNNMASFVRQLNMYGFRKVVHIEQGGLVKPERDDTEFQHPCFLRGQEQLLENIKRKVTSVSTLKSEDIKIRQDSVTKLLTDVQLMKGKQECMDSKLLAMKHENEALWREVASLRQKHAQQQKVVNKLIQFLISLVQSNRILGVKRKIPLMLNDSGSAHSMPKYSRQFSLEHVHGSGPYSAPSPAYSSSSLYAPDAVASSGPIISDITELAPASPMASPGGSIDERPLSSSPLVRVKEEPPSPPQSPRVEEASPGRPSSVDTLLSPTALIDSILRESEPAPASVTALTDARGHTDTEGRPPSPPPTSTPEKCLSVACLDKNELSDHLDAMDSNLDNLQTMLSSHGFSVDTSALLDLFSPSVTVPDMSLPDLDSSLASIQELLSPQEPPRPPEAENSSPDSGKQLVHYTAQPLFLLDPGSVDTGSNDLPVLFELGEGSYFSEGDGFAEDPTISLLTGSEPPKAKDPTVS
# In short: as §1
# SPIC = molecular target: T8, SPIC (Homo sapiens, UniProt Q8N5J4 1-248); conditions: protein: recombinant; tags: N-terminal GST; dsDNA, one strand shown
# T8 sequence: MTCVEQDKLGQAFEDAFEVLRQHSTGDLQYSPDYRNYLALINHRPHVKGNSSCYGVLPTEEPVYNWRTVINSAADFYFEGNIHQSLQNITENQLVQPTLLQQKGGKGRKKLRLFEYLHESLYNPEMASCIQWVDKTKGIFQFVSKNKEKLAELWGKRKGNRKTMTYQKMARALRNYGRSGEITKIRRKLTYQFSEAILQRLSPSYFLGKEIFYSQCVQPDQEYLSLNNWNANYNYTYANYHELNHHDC
# In short: as §1
# ELF4 = ELF4 (Homo sapiens, UniProt Q99607 1-663); conditions: protein: recombinant; tags: N-terminal GST; dsDNA, one strand shown
# Sequence of ELF4 (Q99607 whole entry): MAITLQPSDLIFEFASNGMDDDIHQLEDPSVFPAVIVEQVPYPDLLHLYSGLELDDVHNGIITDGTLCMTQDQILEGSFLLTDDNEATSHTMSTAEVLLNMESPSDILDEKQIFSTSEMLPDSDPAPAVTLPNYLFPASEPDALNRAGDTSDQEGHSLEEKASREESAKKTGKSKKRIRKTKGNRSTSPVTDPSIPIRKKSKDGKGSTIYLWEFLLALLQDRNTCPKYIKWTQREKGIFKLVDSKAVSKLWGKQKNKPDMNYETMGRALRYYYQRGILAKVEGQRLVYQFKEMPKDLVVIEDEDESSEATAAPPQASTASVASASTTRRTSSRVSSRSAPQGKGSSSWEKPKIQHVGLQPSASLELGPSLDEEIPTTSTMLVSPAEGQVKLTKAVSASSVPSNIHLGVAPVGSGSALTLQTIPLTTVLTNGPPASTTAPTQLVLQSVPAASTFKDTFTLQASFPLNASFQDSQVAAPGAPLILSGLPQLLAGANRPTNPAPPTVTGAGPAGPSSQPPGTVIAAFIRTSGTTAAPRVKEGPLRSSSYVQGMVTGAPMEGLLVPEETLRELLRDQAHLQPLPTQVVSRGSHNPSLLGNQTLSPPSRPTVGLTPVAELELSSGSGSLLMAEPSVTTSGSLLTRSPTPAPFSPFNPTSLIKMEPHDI
# In short: as §1
# ELK4 = molecular target: T9, ELK4 (Homo sapiens, UniProt P28324-2 1-405); conditions: protein: recombinant; tags: N-terminal GST; dsDNA, one strand shown
# T9 sequence: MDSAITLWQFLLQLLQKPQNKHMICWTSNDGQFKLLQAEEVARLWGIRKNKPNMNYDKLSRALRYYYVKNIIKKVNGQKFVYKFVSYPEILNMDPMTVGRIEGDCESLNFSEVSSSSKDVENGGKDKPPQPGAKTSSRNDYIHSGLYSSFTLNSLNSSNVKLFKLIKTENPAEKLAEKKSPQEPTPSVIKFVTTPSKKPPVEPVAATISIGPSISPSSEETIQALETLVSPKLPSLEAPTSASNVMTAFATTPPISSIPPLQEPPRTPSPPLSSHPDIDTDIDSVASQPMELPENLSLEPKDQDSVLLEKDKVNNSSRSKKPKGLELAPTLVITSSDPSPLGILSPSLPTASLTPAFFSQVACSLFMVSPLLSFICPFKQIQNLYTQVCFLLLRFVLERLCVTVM
# In short: as §1
# ETV2 = molecular target: T10, ETV2 (Homo sapiens, UniProt O00321 1-342); conditions: protein: recombinant; tags: N-terminal GST; dsDNA, one strand shown
# T10 sequence: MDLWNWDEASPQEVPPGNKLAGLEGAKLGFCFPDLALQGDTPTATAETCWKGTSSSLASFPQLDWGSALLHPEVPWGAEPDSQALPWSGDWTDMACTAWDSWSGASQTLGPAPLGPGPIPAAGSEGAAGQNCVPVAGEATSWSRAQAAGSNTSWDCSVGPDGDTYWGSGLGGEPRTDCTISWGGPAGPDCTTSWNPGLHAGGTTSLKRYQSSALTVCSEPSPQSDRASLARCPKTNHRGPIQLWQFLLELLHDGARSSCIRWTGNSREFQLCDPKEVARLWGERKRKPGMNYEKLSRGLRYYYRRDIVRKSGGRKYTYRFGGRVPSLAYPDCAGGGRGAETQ
# In short: as §1
# ELF3 = molecular target: T11, ELF3 (Homo sapiens, UniProt P78545 1-371); conditions: protein: recombinant; tags: N-terminal GST; dsDNA, one strand shown
# T11 sequence: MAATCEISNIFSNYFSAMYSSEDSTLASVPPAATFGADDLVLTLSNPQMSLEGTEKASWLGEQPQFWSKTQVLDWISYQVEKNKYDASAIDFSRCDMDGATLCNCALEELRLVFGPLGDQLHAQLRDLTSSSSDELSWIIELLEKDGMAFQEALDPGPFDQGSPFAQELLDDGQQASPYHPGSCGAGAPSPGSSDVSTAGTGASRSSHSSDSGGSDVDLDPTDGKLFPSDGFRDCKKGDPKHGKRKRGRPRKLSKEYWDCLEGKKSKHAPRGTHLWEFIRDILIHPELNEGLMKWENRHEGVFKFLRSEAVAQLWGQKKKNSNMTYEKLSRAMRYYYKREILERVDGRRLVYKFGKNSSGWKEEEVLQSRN
# In short: as §1
# CRX = CRX (Homo sapiens, UniProt O43186 1-299); conditions: protein: recombinant; tags: N-terminal GST; dsDNA, one strand shown
# Sequence of CRX (O43186 whole entry): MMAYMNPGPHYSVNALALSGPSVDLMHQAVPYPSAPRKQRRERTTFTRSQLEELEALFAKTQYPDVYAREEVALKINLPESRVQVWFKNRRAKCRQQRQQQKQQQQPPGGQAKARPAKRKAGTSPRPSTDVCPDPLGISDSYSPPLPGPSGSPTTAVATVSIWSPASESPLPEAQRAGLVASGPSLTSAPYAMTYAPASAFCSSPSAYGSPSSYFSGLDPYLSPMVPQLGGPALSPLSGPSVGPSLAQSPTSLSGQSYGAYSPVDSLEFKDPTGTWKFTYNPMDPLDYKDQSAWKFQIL
# In short: as §1
# ETV1 = ETV1 (Homo sapiens, UniProt P50549 1-477); conditions: protein: recombinant; tags: N-terminal GST; dsDNA, one strand shown
# Sequence of ETV1 (P50549 whole entry): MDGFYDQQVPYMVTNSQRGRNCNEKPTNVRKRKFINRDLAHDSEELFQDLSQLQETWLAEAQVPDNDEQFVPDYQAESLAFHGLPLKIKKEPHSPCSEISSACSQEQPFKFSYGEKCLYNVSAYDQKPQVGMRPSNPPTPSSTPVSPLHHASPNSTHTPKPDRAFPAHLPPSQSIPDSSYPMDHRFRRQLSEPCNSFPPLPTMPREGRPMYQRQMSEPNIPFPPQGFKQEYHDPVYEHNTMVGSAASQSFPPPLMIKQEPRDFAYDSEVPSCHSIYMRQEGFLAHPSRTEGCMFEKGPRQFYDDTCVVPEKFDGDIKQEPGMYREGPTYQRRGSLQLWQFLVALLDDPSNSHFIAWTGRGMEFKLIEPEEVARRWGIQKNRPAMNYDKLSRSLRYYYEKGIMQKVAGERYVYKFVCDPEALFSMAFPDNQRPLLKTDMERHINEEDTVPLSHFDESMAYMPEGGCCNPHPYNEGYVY
# In short: as §1
sequence,measurement,setting,value
TCGATC,binding signal,FLI1,"1.31 fold enrichment (6-mer frequency, TF over GST control)"
same,binding signal,ELK1,"1.08 fold enrichment (6-mer frequency, TF over GST control)"
same,binding signal,GABPA,"1.14 fold enrichment (6-mer frequency, TF over GST control)"
same,binding signal,ERG,"1.18 fold enrichment (6-mer frequency, TF over GST control)"
same,binding signal,ELF1,"1.27 fold enrichment (6-mer frequency, TF over GST control)"
same,binding signal,EHF,"1.16 fold enrichment (6-mer frequency, TF over GST control)"
same,binding signal,SPI1,"1.11 fold enrichment (6-mer frequency, TF over GST control)"
same,binding signal,SPIB,"1.25 fold enrichment (6-mer frequency, TF over GST control)"
same,binding signal,ELK3,"1.27 fold enrichment (6-mer frequency, TF over GST control)"
same,binding signal,FEV,"1.09 fold enrichment (6-mer frequency, TF over GST control)"
same,binding signal,ETV5,"1.19 fold enrichment (6-mer frequency, TF over GST control)"
same,binding signal,HSF1,"1.54 fold enrichment (6-mer frequency, TF over GST control)"
same,binding signal,SPIC,"1.1 fold enrichment (6-mer frequency, TF over GST control)"
same,binding signal,ELF4,"1.14 fold enrichment (6-mer frequency, TF over GST control)"
same,binding signal,ELK4,"1.15 fold enrichment (6-mer frequency, TF over GST control)"
same,binding signal,ETV2,"1.06 fold enrichment (6-mer frequency, TF over GST control)"
same,binding signal,ELF3,"1.17 fold enrichment (6-mer frequency, TF over GST control)"
same,binding signal,CRX,"1.23 fold enrichment (6-mer frequency, TF over GST control)"
same,binding signal,ETV1,"1.16 fold enrichment (6-mer frequency, TF over GST control)"
